{
  "source": "PubChem BioAssay AID1852",
  "about": "(Sanford-Burnham Center for Chemical Genomics, 2009)",
  "note": "The whole screen tested about 2,500 compounds, of which about 1,100 (44%) were called active. The set was probably picked from earlier hits. The list shows a part of the results. Unmarked numbers belong to inactive results.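 The calls were made as follows: active = inhibition above 50% at 4 µM in the single-point screen; inactive = inhibition of 50% or less.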",
  "data": [
    {"assay": "blockers of TNF-a NF-kB luciferase induction – cell-based, HEK293T NF-kB-Luc, luminescence, selectivity assay for NOD1/NOD2 signaling inhibitor project, primary screen (AID 1852)", "conditions": "TNF-a induced, 14 h, at 4 µM, hits give high values", "values": [
      {"compound": "O=C(N/N=C/c1ccc([N+](=O)[O-])o1)c1ccccc1-n1cccc1", "inhibition": "45.7%"},
      {"compound": "NC(=S)n1[nH]c(-c2ccc([N+](=O)[O-])cc2)c(N=Nc2cccc(Cl)c2)c1=O", "inhibition": "86.9% (active)"},
      {"compound": "Cc1c(C(=O)OCC(=O)c2c(N)n(CC(C)C)c(=O)n(C)c2=O)oc2ccccc12", "inhibition": "26.4%"},
      {"compound": "CCOC(=O)COc1ccc2ccccc2c1/C=C/[N+](=O)[O-]", "inhibition": "27.3%"},
      {"compound": "Oc1ccc(/C=N/Nc2nc(-c3ccccc3F)nc3ccccc23)c(O)c1", "inhibition": "68.2% (active)"},
      {"compound": "Cc1ccc2[nH]c3c(N4CCN(Cc5ccccc5)CC4)ncnc3c2c1", "inhibition": "76.9% (active)"},
      {"compound": "COc1cccc(N2CCN(c3ncnc4c3cnn4-c3ccc(C)cc3C)CC2)c1", "inhibition": "102% (active)"},
      {"compound": "O=C(COc1ccc2c(-c3ccccc3)cc(=O)oc2c1)Nc1cccnc1", "inhibition": "34.1%"},
      {"compound": "CCC1Sc2ccc(S(=O)(=O)Nc3ccc(OC)c(OC)c3)cc2NC1=O", "note": "(stereo not drawn)", "inhibition": "51.8% (active)"},
      {"compound": "COc1ccccc1NC(=O)C1CCCN(S(=O)(=O)c2ccc3c(c2)CC(C)N3C(C)=O)C1", "note": "(stereo not drawn)", "inhibition": "47.2%"},
      {"compound": "CN(C)S(=O)(=O)c1cccc(CSCc2cccc(S(=O)(=O)N(C)C)c2)c1", "inhibition": "42.8%"},
      {"compound": "COc1cc(/C=C2/CCc3ccccc3C2=O)cc(OC)c1OC", "inhibition": "-23.8%"},
      {"compound": "Cc1ccc(Cc2cnc(N3C(=N)SC(c4ccccc4)C3=O)s2)cc1", "note": "(stereo not drawn)", "inhibition": "99.6% (active)"},
      {"compound": "O=C(CCS(=O)(=O)c1ccccc1)Nc1cccc(-c2nc3ccccc3s2)c1", "inhibition": "59.9% (active)"},
      {"compound": "O=C(N/N=C/c1ccccn1)c1cc([N+](=O)[O-])cc([N+](=O)[O-])c1", "inhibition": "96.4% (active)"},
      {"compound": "O=C(N/N=C/c1ccc([N+](=O)[O-])s1)c1ccncc1", "inhibition": "45.8%"},
      {"compound": "COc1ccc(CN(C)S(=O)(=O)c2nnc(NC(=O)c3cccc(F)c3)s2)cc1", "inhibition": "29.9%"},
      {"compound": "CC1=NNC(=O)/C1=C\\c1cn(-c2ccccc2)nc1-c1cccs1", "inhibition": "-42.7%"},
      {"compound": "C=C(C)C(=O)O[C@H]1C/C(C)=C\\C(=O)/C=C(\\C)[C@H](O)[C@@H]2OC(=O)C(=C)[C@@H]21", "inhibition": "102% (active)"},
      {"compound": "Oc1c(Br)cc(Br)cc1/C=N/Nc1ccc(Cl)nn1", "inhibition": "44.5%"},
      {"compound": "CCOc1ccc(-n2c(C)c(C(C)=O)c3cc(OC(C)=O)ccc32)cc1", "inhibition": "78.7% (active)"},
      {"compound": "CC(C)COc1ccc(C(=O)Nc2sc3c(c2C(=O)O)CC(C)(C)OC3)cc1", "inhibition": "35.4%"},
      {"compound": "CCOC(=O)c1c(-c2ccccc2)csc1NC(=O)CSc1nc(N)cc(N)n1", "inhibition": "61.5% (active)"},
      {"compound": "O=C(Nc1nnc(-c2ccco2)o1)c1ccc2ccccc2c1", "inhibition": "77.9% (active)"},
      {"compound": "Cc1cc(C)c(C(=O)/C=C/c2cccc3ccccc23)c(=O)[nH]1", "inhibition": "92.8% (active)"},
      {"compound": "COc1cccc(C(=O)Nc2nc(-c3ccccc3)c(-c3ccccc3)o2)c1", "inhibition": "81.3% (active)"},
      {"compound": "Cc1noc(C)c1CSc1nc2ccccc2nc1NS(=O)(=O)c1ccc(Cl)cc1", "inhibition": "102% (active)"},
      {"compound": "NC(=S)N/N=C\\c1c(OCc2ccccc2Cl)ccc2ccccc12", "inhibition": "66% (active)"},
      {"compound": "Cc1cccc(C(=O)Nc2scc(CC(C)C)c2C(=O)O)c1", "inhibition": "-33.5%"},
      {"compound": "CCN(Cc1ccccc1)S(=O)(=O)c1ccc(C(=O)Nc2nnc(C3CC3)o2)cc1", "inhibition": "92.7% (active)"},
      {"compound": "c1ccc(CNc2ncnc3scc(-c4cccs4)c23)nc1", "inhibition": "57.5% (active)"},
      {"compound": "COc1cccc(C(=O)Nc2ccc3nc(N4CCN(c5ncccn5)CC4)cc(C)c3c2)c1OC", "inhibition": "101% (active)"},
      {"compound": "Cc1cccc(C(=O)Nc2sc3c(c2C(=O)O)CCCC3)c1", "inhibition": "-8.5%"},
      {"compound": "COc1ccc2[nH]c(C(=O)N/N=C/c3ccc(O)cc3O)cc2c1", "inhibition": "48.1%"},
      {"compound": "Cc1cc(C)nc(N/N=C/c2c[nH]c3ccccc23)n1", "inhibition": "29%"},
      {"compound": "Cc1cc(C)nc(OC(C(=O)O)C(OCCc2ccccc2)(c2ccc(F)cc2)c2ccc(F)cc2)n1", "note": "(stereo not drawn)", "inhibition": "-13.2%"},
      {"compound": "CCN1/C(=C/c2cccc[n+]2C)Sc2ccc(OC)cc21", "inhibition": "50.4% (active)"},
      {"compound": "Cn1c(O)c(N=NC(=S)Nc2ccccc2F)c2cc(S(=O)(=O)N3CCOCC3)ccc21", "inhibition": "12.5%"},
      {"compound": "Nc1ncnc(Sc2ccc(Cl)cc2)c1[N+](=O)[O-]", "inhibition": "1%"},
      {"compound": "O=C(CCl)Nc1c(C(=O)Nc2ccc3c(c2)OCCO3)oc2ccccc12", "inhibition": "-69.2%"},
      {"compound": "C/C(=N\\NC(=O)c1cc2ccccc2cc1O)c1ccccn1", "inhibition": "-5.1%"},
      {"compound": "Cc1ccc(OC(F)F)c(NC(=O)Nc2cccc(C(F)(F)F)c2)c1", "inhibition": "8.9%"},
      {"compound": "CCOC(=O)c1c(C)nc2sc3c(=O)n(-c4ccc(C(C)=O)cc4)nnc3c2c1-c1ccc(OC)cc1", "inhibition": "5.1%"},
      {"compound": "Cc1ccc(-c2nn(-c3ccccc3)cc2NC(=O)CCl)cc1", "inhibition": "-28.6%"},
      {"compound": "Cc1ccc(C(=O)N/N=C/c2ccc([N+](=O)[O-])s2)cc1", "inhibition": "66.9% (active)"},
      {"compound": "COc1ccc(/C=C/c2cc(-c3ccc(C)cc3)o[n+]2C)cc1", "inhibition": "30.9%"},
      {"compound": "Cc1ccc(-n2ncc3c2CCCC3NC(=O)c2ocnc2C)cc1C", "note": "(stereo not drawn)", "inhibition": "49.3%"},
      {"compound": "CC(=O)Cn1ncc(Br)c(Br)c1=O", "inhibition": "95% (active)"},
      {"compound": "COc1ccc(CS(=O)/C(Cl)=C(/Cl)C(=O)Nc2ccc(OC)nc2)cc1", "note": "(stereo not drawn)", "inhibition": "101% (active)"},
      {"compound": "O=C(Nc1cc(C(F)(F)F)cc(C(F)(F)F)c1)Nc1cnn(-c2ccc([N+](=O)[O-])cc2)c1C(F)(F)F", "inhibition": "48.5%"},
      {"compound": "Cc1ccc2cc(C)c(N3CCC(C)CC3)nc2c1", "inhibition": "20.9%"},
      {"compound": "CCOc1ccc(C(=O)C(CCC(CN(C)C)C(=O)c2ccc(OCC)cc2)CN(C)C)cc1", "note": "(stereo not drawn)", "inhibition": "12.6%"},
      {"compound": "CC[C@H]1CN2CCc3cc(OC)c(OC)cc3[C@@H]2C[C@@H]1C[C@H]1NCCc2cc(OC)c(OC)cc21", "inhibition": "102% (active)"},
      {"compound": "O=C(CCC(=O)Nc1ccc(Br)cc1)N/N=C/c1ccccc1O", "inhibition": "49.3%"},
      {"compound": "Cn1c2ccccc2c(=O)c2c(=O)n(C3CCCCC3)c(-c3ccco3)nc21", "inhibition": "78.9% (active)"},
      {"compound": "O=C(Nc1ccccc1C(=O)O)c1cc(S(=O)(=O)Nc2cccc(F)c2)ccc1Cl", "inhibition": "58.9% (active)"},
      {"compound": "O=C(Nc1ccc(Cl)cc1)c1ccc(CN2CCc3ccccc3C2)cc1", "inhibition": "23.1%"},
      {"compound": "c1ccc2c(c1)ncn2-c1ccc(-c2ccnc(-c3ccncc3)n2)cc1", "inhibition": "59.7% (active)"},
      {"compound": "COc1ccc(S(=O)(=O)NC(C)C(=O)Nc2cccc([N+](=O)[O-])c2)cc1", "note": "(stereo not drawn)", "inhibition": "36.7%"},
      {"compound": "COc1cccc(NC(=O)c2oc3ccc(S(=O)(=O)N4CCOCC4)cc3c2C)c1", "inhibition": "-31.8%"},
      {"compound": "COC(=O)c1sccc1NC(=O)CSc1ccccc1NS(=O)(=O)c1ccc(Br)cc1", "inhibition": "26.3%"},
      {"compound": "Oc1cccc2ccc(/C=C/c3ccccc3Br)nc12", "inhibition": "51.4% (active)"},
      {"compound": "Cc1nc2cc(NC(=O)c3ccc([N+](=O)[O-])s3)ccc2s1", "inhibition": "31.8%"},
      {"compound": "O=C(NCCc1ccccc1)c1ccc2c(c1)OCCO2", "inhibition": "48.5%"},
      {"compound": "COc1ccc(S(=O)(=O)Nc2ccc(OCC(=O)O)cc2)c2ccccc12", "inhibition": "-2.2%"},
      {"compound": "Cc1cccc(Nc2nc(N)nc(CCl)n2)c1", "inhibition": "25.3%"},
      {"compound": "CCOC(=O)c1ccc(NC(=O)c2sc3nc(N4CCOCC4)c4c(c3c2N)CCCC4)cc1", "inhibition": "-98.3%"},
      {"compound": "CC1=CCCC(C)(C)C1/C=C/C(C)=N/NC(=O)c1ccncc1", "note": "(stereo not drawn)", "inhibition": "59.7% (active)"},
      {"compound": "COC(=O)c1ccc2c(c1)C(C)(C)C(/C=C/c1ccccc1O)=[N+]2C", "inhibition": "-7.6%"},
      {"compound": "CCc1cc(C(=O)NC2CCCc3c2cnn3-c2cccc(C)c2C)n(C)n1", "note": "(stereo not drawn)", "inhibition": "59.1% (active)"},
      {"compound": "COc1ccccc1-c1cc(C(F)(F)F)nc(S(=O)(=O)CCCC(=O)N2CCOCC2)n1", "inhibition": "51.1% (active)"},
      {"compound": "CC(C)(C)c1ccc(-c2noc(CCC(N)=O)n2)cc1", "inhibition": "73.6% (active)"},
      {"compound": "COc1ccc2c(c1OC)C(=O)OC2Nc1nc(-c2ccccc2)cs1", "note": "(stereo not drawn)", "inhibition": "62.2% (active)"},
      {"compound": "Cn1cc(C(=O)CCl)c2ccccc21", "inhibition": "77.1% (active)"},
      {"compound": "COc1ccccc1NC(=O)c1cc2cc(Br)ccc2cc1O", "inhibition": "82.6% (active)"},
      {"compound": "Cc1ccccc1NC(=O)COC(=O)c1ccc(S(C)(=O)=O)c([N+](=O)[O-])c1", "inhibition": "13%"},
      {"compound": "O=C(Nc1nc(-c2cccs2)cs1)c1ccc(S(=O)(=O)N2CCCC2)cc1", "inhibition": "83.9% (active)"},
      {"compound": "N#CCCS(=O)(=O)c1nnnn1-c1ccccc1", "inhibition": "75.5% (active)"},
      {"compound": "C[C@@H](C(=O)Nc1ccc2ccccc2c1)[C@@H]1C[C@@]1(C)[C@@H](NC(=O)c1cccnc1)c1ccccc1", "inhibition": "11%"},
      {"compound": "O=C(Nc1ccc2nc3n(c(=O)c2c1)CCCCC3)c1c(F)ccc([N+](=O)[O-])c1F", "inhibition": "94.6% (active)"},
      {"compound": "CNC(=O)COC(=O)c1ccccc1C(=O)c1ccc(Cl)c([N+](=O)[O-])c1", "inhibition": "81.6% (active)"},
      {"compound": "N#Cc1cccc(NC(=O)COC(=O)c2ccccc2C(=O)c2ccc(Cl)c([N+](=O)[O-])c2)c1", "inhibition": "83.2% (active)"},
      {"compound": "Cn1ncc([N+](=O)[O-])c1C(=O)Nc1ccc(-c2ccccc2)cc1", "inhibition": "-39.7%"},
      {"compound": "O=C(Nc1ccc([N+](=O)[O-])cc1)Nc1ccc(Cl)cc1F", "inhibition": "12.9%"},
      {"compound": "CC(/C=C1\\SC(=S)N(c2ccc(C(=O)O)cc2)C1=O)=C\\c1ccccc1", "inhibition": "3.6%"},
      {"compound": "N#C/C(=C(/O)COC(=O)COc1ccc(Cl)cc1)c1nc2ccccc2[nH]1", "inhibition": "108% (active)"},
      {"compound": "CCOc1ccc2c(c1)C(=NNC(=O)c1ccncc1)c1cc(OCC)ccc1-2", "inhibition": "106% (active)"},
      {"compound": "COc1ccc(NC(C)=O)cc1S(=O)(=O)Nc1ccc(OCc2ccccc2)cc1", "inhibition": "33.1%"}
    ]}
  ]
}
